Assay outcomes (PubChem)
Rows were chosen to be rich in hits. Some 2.3% of all compounds tested hit in one or more screens of this group.
TAG inh: triacylglycerol accumulation inhibition. H9c2 cells, Nile Red lipid (TAG) fluorescence; cells loaded with 200 µM oleic acid. hit rate 0.66% among 230,000. AID 651582. inhibition, % at 12.5 µM;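 active means pattern-corrected inhibition of lipid staining of at least 50% with the nuclear-stain viability signal not falling by more than 50%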;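 further: 0% = DMSO wells and 100% = triacsin C control wells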
aDG glyco up: alpha-DG glycosylation activation; activation, % at 10 µM; hit rate 0.22% among 360,000; Pro5-aDG cells, alpha-DG glycosylation AlphaScreen (IIH6); 0% Pro5, 100% B10-LARGE cell signal;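 active means activation of at least 8% versus controls, or a plate z-score of at least 8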;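 further: Pro5 are CHO cells carrying HIG-tagged alpha-DG that lacks glycosylation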
beta cell repl: induces beta-cell replication in MIN6 cells | hit rate 0.29% among 330,000 | proliferation, % at 10 µM | MIN6 cells proliferation, ATPlite luminescence, 48 h; cells starved in 0.2% serum; 100% = growth in 10% serum;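 active means compounds whose signal lies at least 3.5 SD above the mean of all wells on their plate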;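 further: 0% = DMSO-treated cells in low-serum medium and 100% = 10% serum control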
m-calpain inh: blocks pig calpain II enzyme activity. AID 1236. inhibition, % at 16 µM. purified calpain II, fluorogenic peptide substrate, 30 min. hit rate 0.37% among 220,000;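 active means inhibition above about 50%, limit read from the data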
FAS TE block: FAS thioesterase (human) inhibition; inhibition, % at 15 µM; recombinant FAS-TE, OMFH fluorogenic substrate, fluorescence endpoint; hit rate 0.67% among 360,000;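 active means compounds whose normalised, plate-corrected inhibition of enzyme fluorescence in the single-dose primary screen is 50% or more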;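 further: 0% = DMSO with enzyme and 100% = substrate without enzyme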
Cardio protect: myocardial damage modulation in H9c2 cells; H9c2 cardiomyocytes, H2O2 injury protection, ATPLite, 2 h; protection from H2O2 cell death, % at 20 µM; hit rate 0.63% among 360,000;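 active means compounds giving at least 50% protection of heart cells from peroxide-induced death in the single-dose screen, raw or plate-pattern-corrected value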;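 further: 0% = DMSO wells with peroxide and 100% = DMSO wells without peroxide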
Active calls of the source: *; nt = no result given.

SMILES | TAG inh | aDG glyco up | beta cell repl | m-calpain inh | FAS TE block | Cardio protect
O=C(CSc1nnnn1C1CC1)N1CCN(c2ccccc2F)CC1 | -13 | 0 | -1 | nt | 0 | -2
Cc1ccc(Nc2nc(N)nc(CN3CCCCCC3)n2)c(C)c1 | nt | 0 | -3 | -22 | -5 | 16
OCCCNc1cc(-c2ccnc(Nc3cccc(Cl)c3)n2)ccn1 | 90* | 1 | -3 | -14 | 11 | 17
O=C(NCCc1ccccc1)c1ccc2nc3cc(Cl)ccc3c(=O)n2c1 | nt | 0 | -3 | nt | -3 | 1
Cc1sc(NC(=S)NC(=O)c2cccs2)nc1-c1ccc(C(C)C)cc1 | nt | 0 | -4 | 62* | 5 | -7
COc1ccccc1OCC(=O)N/N=C/c1cccc2cccnc12 | -5 | 0 | -1 | nt | 1 | 65*
CC(=O)NC(c1cccc(F)c1)c1nc(-c2ccc3ccccc3c2)cs1 (centres undefined) | -4 | 0 | nt | nt | 19 | -6
CCC(C(=O)NC1CCCCC1)N(Cc1cccs1)C(=O)CCC(=O)Nc1cc(C)on1 (centres undefined) | nt | 0 | -1 | nt | -2 | 5
C=CCn1c(CCCNC(=O)c2ccccc2OC)nc2ccccc21 | 2 | 0 | -1 | 81* | -3 | 9
O=C(NCCCc1ccccc1)c1ccccc1 | -5 | 0 | -1 | 18 | -9 | -2
CCN1CCN(Cc2ccc(NC(=O)c3ccc(C)c(NC(=O)c4c[nH]c5cc(C(F)(F)F)ccc5c4=O)c3)cc2C(F)(F)F)CC1 | 139* | 0 | -8 | -104 | -30 | -45
c1ccc(-c2nc3c4ccccc4ccn3c2CC2CCCCC2)cc1 | nt | 4 | nt | nt | 24 | nt
O=C(NCC1CCN(C(=O)c2c(F)c(F)c(F)c(F)c2F)CC1)c1c(F)c(F)c(F)c(F)c1F | -3 | 0 | -3 | nt | 0 | -3
CC(C)C[C@H](NC(=O)c1[nH]cnc1C(=O)N[C@@H](C)c1ccccc1)C(=O)OCc1ccccc1 | -6 | 1 | -8 | 56* | 27 | -19
Cc1ccccc1OCC(=O)NNC(=O)Cn1[nH]c(=O)c2ccccc2c1=O | -8 | 0 | -2 | nt | -4 | 53*
Cc1c(O)ccc2c(-c3ccccc3)cc(=O)oc12 | nt | 0 | 1 | nt | 10 | 84*
Clc1ccc(CSc2ccc(-c3cccnc3)nn2)cc1 | 4 | 0 | -3 | 28 | 13 | 3
Cc1ccc(NC(=S)N(C)C(c2ccccc2)c2ccccc2)cc1C | nt | 1 | -7 | nt | 22 | -11
CCN(CC)CCC(c1ccc(N(C)C)cc1)c1c(OC)cc(OC)c2c(-c3ccccc3)cc(=O)oc12 (centres undefined) | 30 | 1 | -9 | 5 | -12 | -20
COC(=O)N(C)C[C@H]1OCc2cnnn2CCCC(=O)N([C@H](C)CO)C[C@H]1C | -23 | 0 | nt | nt | -6 | -1
Cc1cc(=O)[nH]c(N=N/C(=N/Nc2ccccc2C)c2ccccc2)n1 | 11 | 0 | -4 | -9 | -1 | 60*
Cc1onc(-c2c(Cl)cccc2Cl)c1C(=O)N/N=C(\N)COc1ccc(Cl)cc1 | 24 | 0 | -5 | 21 | 5 | 70*
CCOC(=O)Cn1c(=NC(=O)c2cc(-c3cccs3)nc3ccccc23)sc2cc(S(N)(=O)=O)ccc21 | nt | 0 | -5 | -130 | 1 | 75*
COc1ccc(-c2oc(=O)c3cc(OC)c(OC)cc3c2C#CCCO)cc1 | 21 | 0 | -1 | nt | 0 | 66*
CCOC(=O)C(C(=O)OCC)C(C(=O)OCC)N1CCOCC1 (centres undefined) | 99* | 0 | -5 | 4 | -7 | -37
SMILES | TAG inh | aDG glyco up | beta cell repl | m-calpain inh | FAS TE block | Cardio protect
COc1cc(OC)c2cc(C(=O)N/N=C/c3cccc(OC)c3O)[nH]c2c1 | 55* | 0 | -6 | -62 | 3 | 38
O=C(CCc1nc2ccccc2c(=O)[nH]1)N1CCCc2ccccc21 | 0 | 0 | -2 | nt | -8 | 67*
O=C(Nc1cccc2ccccc12)NC1CCCCC1O (centres undefined) | -3 | 0 | -2 | nt | -7 | 5
Cc1ccc(NS(=O)(=O)c2cc([N+](=O)[O-])ccc2NNC(=S)Nc2cccc(Cl)c2)c(C)c1 | -20 | -1 | nt | 44 | 52* | -17
COc1ccccc1N(/N=C1\Sc2ccccc2C1=O)C(C)=O | 69* | 0 | -4 | -1 | 0 | -10
COCCNC(=O)C1(C)CCN(C(=O)c2cccc(C)c2C)C1 (centres undefined) | -1 | 0 | nt | nt | -10 | 1
O=C(CNC(=O)c1nc[nH]c1C(=O)NCC(=O)OCc1ccccc1)OCc1ccccc1 | -1 | -1 | 1 | nt | -5 | 96*
Oc1ccc(C[C@H]2CN([C@@H](Cc3ccccc3)CN3CCCC3CN3C(=S)NC[C@@H]3Cc3ccccc3)C(=S)N2CC2CCCCC2)cc1 (some centres undefined) | nt | 0 | nt | nt | -102 | nt
CCOc1cc2nc(-c3ccc(OC)c(OC)c3)nc(NCCCN3CCOCC3)c2cc1OC | 56* | 0 | -6 | -65 | 0 | 7
CC(=O)Nc1ccc(Sc2ccc([N+](=O)[O-])o2)cc1 | 63* | -1 | nt | nt | 5 | -18
CC(C)(C)C1CCC(=NNC(=O)c2cc3c(s2)CCCC3)CC1 (centres undefined) | nt | 0 | 1 | 10 | -2 | 8
COc1c(/C=N/Nc2ccc([N+](=O)[O-])cc2[N+](=O)[O-])c(C)nn1-c1ccccc1 | 25 | 0 | 1 | 12 | 12 | 5
COc1cc(C=C2CCCC(=Cc3ccc(OCC4CO4)c(OC)c3)C2=O)ccc1OCC1CO1 (centres undefined) | 46 | 0 | nt | nt | 5 | 81*
CC(=O)Nc1ccc2c(c1)[nH]c(=O)c1ccccc12 | 9 | 0 | nt | nt | -3 | 75*
FC(F)(F)c1cc(CCN2C(=S)NC[C@@H]2Cc2ccccc2)cc(C(F)(F)F)c1 | -1 | 0 | -8 | 25 | -27 | -6
O=C(Nc1cccc(OC(F)(F)F)c1)C1Cc2c(-c3ccco3)ccnc2O1 (centres undefined) | -3 | 0 | nt | nt | 29 | -6
COc1ccc(Cl)cc1NC(=O)CN(C)C(=O)Cc1n[nH]c(=O)c2ccccc12 | -2 | 0 | -1 | nt | -4 | 100*
O=C(O)c1ccc(CSc2nc3ccccc3c(=O)n2-c2ccccc2)cc1 | 1 | 0 | -4 | nt | -2 | 3
CC[C@@H]1C(c2ccc(F)cc2)=NN(c2ccc(Br)cc2)[C@H]1C(=O)N1CCOC1=O | -6 | 0 | nt | nt | 34 | -7
O=c1[nH]n(Cc2ccccc2)c(=O)c2ccccc12 | nt | 0 | -3 | 33 | -9 | 56*
CCOc1cccc(CNc2ccc(O)cc2)c1OCc1ccc(Cl)cc1Cl | nt | 1 | -4 | 68* | 18 | -16
COc1ccc(OC)c(C2=NS(=O)(=O)N(C)C(C(=O)N3CCC4(CC3)OCCO4)=C2)c1 | nt | 5 | -1 | nt | -6 | 0
COc1ccc(NS(=O)(=O)c2cccc(C(=O)NC3CCC(O)CC3)c2)cc1 (centres undefined) | -10 | 0 | 1 | nt | -2 | 6
CCCCCCCCCCCC1=C(O)C(=O)C=C(O)C1=O | nt | 0 | nt | nt | 62* | -8
CC1CCC(C(C)C)C(OC(=O)Cn2c(-c3ccc(Br)cc3)[n+](C)c3ccccc32)C1 (centres undefined) | 89* | 0 | -7 | -29 | 6 | -20
